# Source: PubChem BioAssay (National Center for Advancing Translational Sciences (NCATS))
# HEK293 tox – cytotoxicity in counter-screen for GLP-1R inverse agonists; HEK293 cAMP-luciferase reporter cells, luminescence, 24 h; Potency, µM (series often up to 38.3 µM), without a hit: at the highest dose activity change, negative = inhibition, most hits filed as inhibitors; hit rate 0.13% among 410,000; AID 624418;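 further: loss of luciferase light is scored as toxicity; on the % scale 0 is the no-effect control and ±100 the full control effect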
#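 Luminescence readout: signal drop marks cytotoxicity. Plated cells grew 12 h at 37 °C, 5% CO2, received 23 nL compound for 24 h, then got luciferase reagent, read after 12 min at RT.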
# GLP1R inv ag – GLP-1 receptor (human) inverse agonism | AID 624417 | Potency, µM (highest dose often 38.3 µM), inactives show at the highest dose activity change, negative = inhibition, hits mostly inhibitors | HEK293 GLP-1R CRE-luciferase, luminescence, 24 h; GLP-1R form is constitutively active | hit rate 1.6% among 410,000 | P43220; further: on the % scale 0 is the no-effect control and ±100 the full control effect; nearly all actives have a fitted effect of over 55% in size
# Target sequence (P43220 whole entry, looked up): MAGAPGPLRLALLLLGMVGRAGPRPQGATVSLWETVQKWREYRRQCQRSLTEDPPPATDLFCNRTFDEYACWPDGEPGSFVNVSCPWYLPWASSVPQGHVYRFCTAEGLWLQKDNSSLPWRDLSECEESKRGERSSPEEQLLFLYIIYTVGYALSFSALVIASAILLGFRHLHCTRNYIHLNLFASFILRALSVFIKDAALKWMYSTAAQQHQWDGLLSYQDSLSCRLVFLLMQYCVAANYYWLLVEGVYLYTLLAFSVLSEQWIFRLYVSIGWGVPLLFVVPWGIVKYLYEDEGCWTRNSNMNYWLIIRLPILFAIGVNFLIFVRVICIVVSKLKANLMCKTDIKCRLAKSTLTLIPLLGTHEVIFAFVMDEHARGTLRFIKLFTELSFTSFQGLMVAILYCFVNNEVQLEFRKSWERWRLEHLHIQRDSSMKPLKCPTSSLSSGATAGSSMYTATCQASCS
#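 Inverse agonists were sought by their lowering of basal cAMP reporter luciferase output in HEK293 cells stably carrying constitutively active human GLP-1R, after 24 h compound treatment.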
# GLP-1R agonist – agonists of human GLP-1 receptor; hit rate 0.007% among 380,000; Potency, µM (series often up to 45.6 µM), for the others: top-dose activation, most hits filed as activators; HEK293 GLP-1R CRE-luciferase, luminescence, 4-6 h; cells express a hypersensitive GLP-1R form; P43220; further: % of control where 0% means no effect
# Numbers without * were called inactive; u = inconclusive; x = no result shown; ! = not confirmed by another sample. Sampled rows, rich in hits. Any-hit rate of the full collection: about 1.7%. The call rests on the fitted dose curve; in most records, active means well fitted curve in the direction sought with a large enough effect; inconclusive means small, poorly fitted or top-dose-only effect, or another doubt; inactive means no such curve, though single readings can be large; an effect the other way counts as inactive or inconclusive. Potency means the concentration at half of the fitted maximal effect.
SMILES,HEK293 tox,GLP1R inv ag,GLP-1R agonist
CC(C)(C)NC(=O)CN(Cc1ccccc1)S(=O)(=O)c1ccccc1,13%,-13%,3%
O=C1C(Cc2ccccc2)Nc2ncnc(N3CCc4ccccc4C3)c2N1Cc1ccc(Cl)cc1 (stereo not given),-9%,u,-1%
CCN(CC)CCCNC(=O)CCC(=O)NNc1nc2ccccc2c2nc(C)nn12,7.9µM*!,-7%,-6%
O=C(NCCCn1ccnc1)c1ccc(N2CCCCCC2)c([N+](=O)[O-])c1,-1%,5µM*,15%
O=S1(=O)[C@H]2C[C@@H]3C=C[C@@]2(CN1Cc1ccc(F)cc1)O3,-13%,8%,1%
CCOC(=O)c1c(C)[nH]c(C)c1S(=O)(=O)N1CCN(c2ccc(Cl)cc2)CC1,2%,u,x
COc1ccc(S(=O)(=O)N2CC3CCCN3c3cc(C(F)(F)F)ccc32)cc1 (stereo not given),19%,10µM*,-3%
Cc1c(Cl)cccc1Nc1nc(NCCO)c2ccccc2n1,u,2.5µM*,10%
COc1cc2c(cc1Cl)/C(=C\CCN(C)C)c1ccccc1S2,u,10µM*,-17%
CC(C(=O)Nc1cccnc1)c1ccc([N+](=O)[O-])cc1 (stereo not given),6%,17%,9%
COc1ccc(OCc2cc(C(=O)NCCc3ccccc3)no2)c(Cl)c1,-24%,4.5µM*,10%
Cc1ccc(N(CC(=O)NCc2ccccc2)C(=O)CCC(=O)Nc2ccccn2)cc1,8%,-3%,9%
CC(=O)C[C@@H](O)CC(=O)[C@@H]1OC(=O)CCCCCCCCc2ccccc21,10%,-38%,-3%
C=CCNC(=O)c1c(CSc2ccccc2)noc1C(=O)NCc1ccccc1,4%,-5%,-1%
O=C(/C=C/c1ccc([N+](=O)[O-])cc1)NCc1ccccn1,15%,9%,7%
COc1ccc(NC(=O)c2ccc(OC(=S)N(C)c3ccc(OC)cc3)cc2)cc1,-25%,-26%,0%
CCOC(=O)c1c(C)oc2ncnc(N3CCN(c4ccccc4F)CC3)c12,3%,-26%,x
Clc1ccc(OCCN2CCCCC2)cc1Cl,-6%,-27%,8%
Cc1ccc(Cc2c(C)nc3nc(SCC(=O)NCCC(C)C)nn3c2C)cc1,-18%,1%,x
COc1ccc(-c2nc3ccccc3n2Cc2ccc(Cl)cc2)cc1,-2%,10µM*,x
S=C(Nc1ccc2nsnc2c1)NC1CCCCC1,15%,u,-7%
O=C(Nc1cccc(C(F)(F)F)c1)c1cccnc1NCCc1ccccc1,u,3.5µM*,-2%
Cc1cc(C)cc(-n2ncc3c2CCCC3NC(=O)c2ccccc2N2CCOCC2)c1 (stereo not given),-20%,u,14%
CC(C)(C)C(=O)CSc1nc2ccsc2c(=O)n1Cc1ccccc1Cl,1%,-4%,x
C=CCNC(=S)N/N=C/c1cccc([N+](=O)[O-])c1,u,u,15%
SMILES,HEK293 tox,GLP1R inv ag,GLP-1R agonist
Cc1ccc(NC(=O)CSc2ccccc2)cc1S(=O)(=O)N1CCCCC1,-6%,7.9µM*,0%
Cc1ccc(C(=O)Nc2ccc3c(c2)N(C)C(=O)c2ccccc2S3)cc1F,u,1.8µM*,x
COc1cccc(N2CC(NC(=O)C(c3ccccc3)c3ccccc3)CC2=O)c1 (stereo not given),9%,-17%,x
Cc1ccc(O)c(CCc2ccc(O)cc2)n1,0%,-11%,-1%
CC(CCc1ccccc1)NC(=O)Cc1ccc([N+](=O)[O-])cc1 (stereo not given),4%,-26%,-4%
Cc1cc(-c2nnc(SCC(=O)N3C(C)CCCC3C)o2)no1 (stereo not given),10%,16%,-9%
CC(C)(C)OC(=O)N(CCc1ccccc1)Cc1ccc(OCc2cccc(NC(=O)C3CCCC3)c2)cc1,-10%,u,4%
O=C(Nc1ccc(Cl)cc1)Nc1ccccc1C(=O)O,5%,u,-8%
Cc1cnc(CNC(=O)c2ccc3sc([C@H]4C[C@H](O)[C@@H](CO)O4)nc3c2)cn1,0%,31%,0%
Cc1ccc(C)c(NC(=S)NC(NC(=O)/C=C/c2ccccc2)C(Cl)(Cl)Cl)c1 (stereo not given),-21%,3.5µM*,-15%
O=C(NCC(c1ccco1)N1CCc2ccccc21)c1ccc([N+](=O)[O-])cc1 (stereo not given),-5%,u,-9%
Cc1ccc(SCc2c(C(=O)N/N=C/c3ccc4c(c3)OCO4)nnn2-c2nonc2N)cc1,2%,0%,-6%
CCN1c2ccccc2-c2nc(SCC(=O)NCc3ccc(Cl)cc3)ncc2S1(=O)=O,5%,u,x
